Bioassay records (PubChem BioAssay)
The list is not random: actives were taken first. Their share in the collection is about 4%.
HIF-2a block: blocks HIF-2a reporter activity. 786-0 RCC cells HIF-2a reporter, luciferase luminescence, overnight. inhibition, % at 18.8 µM. actives 0.72% (n = 360,000). AID 624352;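 active = inhibition of the luminescence signal of 40% or more relative to plate controls, in a single-dose primary screen at 18.75 µM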
TWEAK-Fn14 inh: TWEAK-Fn14 signaling inhibition. TWEAK-stimulated Fn14 reporter cells, luciferase luminescence, 8 h. inhibition, % at 10 µM. actives 2% (n = 360,000). AID 1159606; in the data active = inhibition above about 50%
TRPM1 prom inh: reduces MITF-dependent TRPM1 promoter luciferase signal; SK-MEL-5 TRPM1 promoter luciferase, 24 h; inhibition, % at 12.5 µM; actives 0.83% (n = 330,000); AID 488899;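 active = mean inhibition across replicates of 60% or more, whatever share of single replicates reaches that level; inconclusive = some that reach 60%, reason not given; inactive = mean inhibition across replicates below 60%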
Peg3 prom inh: Peg3 promoter activity inhibition; HeLa PEG-Prom luciferase reporter, luminescence, overnight; inhibition, % at 20 µM; actives 1.7% (n = 360,000); AID 588405;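 active = inhibition of at least 50% at 20 µM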
TROY NFkB inh: inhibitors of TROY-dependent NF-kB signaling | Q293 LMP1-TROYcd NF-kB luciferase reporter, 4 h | inhibition, % at 10 µM | actives 0.98% (n = 360,000);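 active = compounds whose plate-normalised and pattern-corrected inhibition of the luciferase reporter signal at the single screening dose is 50% or more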
EBV LMP1 NFkB: inhibitors of Epstein-Barr LMP1-induced NF-kappaB reporter | inhibition, % at 12.5 µM | LMP1-induced NF-kappaB luciferase reporter cells, luminescence | actives 0.69% (n = 350,000) | AID 504558; in the data active = inhibition above about 41%; inconclusive = no clear call, values can overlap the other calls
Each line names hits and unclear results; the compound was inactive in the other large screens; ! = repeats disagree.

CC12CC[C@H]3[C@@H](CCC4(O)C[C@H](O)CCC34/C=N/NC(=O)c3ccc(O)cc3)C1(O)CCC2C1=CC(=O)OC1 (stereo not given in full)	none
O=C1NC(=O)N(Cc2ccco2)C(=O)/C1=C/c1ccc(-c2cccc([N+](=O)[O-])c2)o1	HIF-2a block 65.0
CCN(CC)S(=O)(=O)c1ccc(NN=C(C#N)C#N)cc1	TWEAK-Fn14 inh 66.6, TROY NFkB inh 63.1
CCn1nc(-c2cccs2)nc2c(=O)n(C)c(=O)nc1-2	HIF-2a block 79.7, TWEAK-Fn14 inh 73.4, TRPM1 prom inh 100.5, Peg3 prom inh 118.3, TROY NFkB inh 66.4
COC(=O)C1=Nc2ccccc2/C1=C\c1c(O)n(-c2ccc(Br)cc2)c(=O)[nH]c1=O	TWEAK-Fn14 inh 58.6
COC1C(C)OC(OC2CC(C)(O)Cc3cc4c(c(O)c32)C(=O)c2c(O)cc3c(c2C4=O)OC2OC3(C)C(O)C(N(C)C)C2O)C(OC)C1(C)OC (stereo not given)	TRPM1 prom inh 63.8, EBV LMP1 NFkB 84.9
O=C1C2CC(CN3CCCCC23)C2CCCCN12 (stereo not given)	none (no result: TRPM1 prom inh, EBV LMP1 NFkB)
COC(=O)C1=Nc2ccccc2/C1=C\c1c(O)n(-c2ccc(OC)cc2)c(=O)[nH]c1=O	TWEAK-Fn14 inh 64.6
CC(=O)NC(Cc1ccc(N(CCCl)CCCl)cc1)C(=O)NCC(=O)NCC(=O)O (stereo not given)	none
c1ccc(CN2COC3CCCCCC32)cc1 (stereo not given)	TROY NFkB inh 55.0 (no result: TRPM1 prom inh, EBV LMP1 NFkB)
COC(=O)C1=C(c2cccc(C#N)c2)C[C@@H]2CC[C@H]1N2C(=O)NC1CC1	none
Oc1ccc2c3c1O[C@H]1[C@@H](O)CC[C@@]4(O)[C@@H](C2)N(CC2CCC2)CC[C@]314	EBV LMP1 NFkB 68.5!
Cc1cccc(Cn2cc(C=O)c3ccccc32)c1	Peg3 prom inh 68.8, EBV LMP1 NFkB 50.9
O=C1CC(=O)N(Cc2ccccc2)C(=O)N1Cc1ccccc1	none
Cc1ccnc(-n2c(C)cc(C=C3C(=O)N(C)C(=S)N(C)C3=O)c2C)c1	TWEAK-Fn14 inh 87.0
O=C(c1cc(C(=O)NCc2ccccc2)c(=O)n(Cc2ccccc2)c1)c1cc(Br)ccc1O	TWEAK-Fn14 inh 51.1
C[C@@H]1CN([C@H](C)CO)C(=O)CCCn2nncc2CO[C@@H]1CN(C)C(=O)Oc1ccc2ccccc2c1	none (no result: TRPM1 prom inh)
CN1C2CNC(=O)CC1C1CCC2C1 (stereo not given)	none (no result: TRPM1 prom inh)
CN1C(=O)/C(=C/c2cccn2-c2ccc3ccccc3c2)C(=O)NC1=S	TRPM1 prom inh inconclusive, Peg3 prom inh 92.3
Cc1ccc(O)c(C(=O)c2cc(C(=O)NCc3ccccc3)c(=O)n(Cc3ccccc3)c2)c1	none
COc1ccc(C(=O)N/N=C/C23CC[C@@H](O)CC2(O)CC[C@@H]2[C@@H]3CCC3(C)C(C4=CC(=O)OC4)CCC23O)cc1 (stereo not given in full)	Peg3 prom inh 66.4
C[C@]12CC[C@@H](O)CC1=CCC1C2CC[C@@]2(C)C1CC[C@@H]2O (stereo not given in full)	none (no result: TRPM1 prom inh)
CC(=O)OC(C)(C)/C=C/C(=O)[C@](C)(O)[C@H]1[C@H](O)C[C@@]2(C)[C@@H]3CC=C4[C@H](C[C@H](O)C(=O)C4(C)C)[C@]3(C)C(=O)C[C@]12C	HIF-2a block 79.1, TWEAK-Fn14 inh 65.2, TRPM1 prom inh 88.3, Peg3 prom inh 102.6, TROY NFkB inh 61.8, EBV LMP1 NFkB 50.5
CCOC(=O)c1cccc(C2=C(CNC(=O)c3ccc([N+](=O)[O-])cc3)[C@H]3CC[C@@H](C2)N3Cc2ccccc2)c1	none (no result: TRPM1 prom inh)
CC12CC(=O)C3C(CCC4CC(=O)C=CC43C)C1CCC2=O (stereo not given)	none
CCOC(=O)c1cc2c(cn1)[C@@H](CCO)NC2	none
O=[N+]([O-])c1ccc(C2C3C(c4ccccc4)=NC4(CCCC4)N32)cc1 (stereo not given)	none
CCC1C2CC3C4N(C)c5ccccc5C45CC(C2C5O)N3C1O (stereo not given)	none (no result: TRPM1 prom inh, EBV LMP1 NFkB)
CN(C)c1ccc(C(=O)N/N=C/C23CC[C@@H](O)CC2(O)CC[C@@H]2[C@@H]3CCC3(C)C(C4=CC(=O)OC4)CCC23O)cc1 (stereo not given in full)	TRPM1 prom inh 74.8, Peg3 prom inh 105.4
CCCCCc1nc2ccccc2c(=O)n1-c1ccc(Cl)cc1[N+](=O)[O-]	none
O=C(C[N+]12CCC(CC1)C(C(O)(c1ccccc1)c1ccccc1)C2)c1ccc(Br)cc1 (stereo not given)	none
C#C[C@@]1(O)CCC2C3CCC4=C/C(=N/OCC(=O)NC(C(=O)NC(CC(C)C)C(=O)O)C(C)C)CC[C@]4(C)C3CC[C@@]21C (stereo not given in full)	none
COc1cc2c(cc1OC)-c1c3c(cc4c1[C@@H](C2)N(C)CC4)OCO3	Peg3 prom inh 60.6
OCC[N+]12CCC(CC1)C(C(O)(c1ccccc1)c1ccccc1)C2 (stereo not given)	TROY NFkB inh 54.4
COc1ccc(OC)c(-n2c(O)c(/C=C3\C(C)=Nc4ccccc43)c(=O)[nH]c2=O)c1	none (no result: TRPM1 prom inh, EBV LMP1 NFkB)
CC1=NNC(=O)C1Br (stereo not given)	none
O=Cc1cn(Cc2ccccc2F)c2ccccc12	none
O=P1(N(CCCl)CCCl)NCCCO1 (stereo not given)	EBV LMP1 NFkB 85.4
COC(=O)C1=C(c2ccc(F)cc2F)C[C@@H]2CC[C@H]1N2C(=O)N1CCC(O)CC1	none
O=C(OC1CCN(CCCl)CC1)C(c1ccccc1)c1ccccc1	EBV LMP1 NFkB 51.1
CC(C)n1c(O)c(C2c3cc(Cl)ccc3Oc3[nH]c(=O)n(C(C)C)c(=O)c32)c(=O)[nH]c1=O (stereo not given)	HIF-2a block 94.5, TWEAK-Fn14 inh 100.1, TRPM1 prom inh 102.3, Peg3 prom inh 115.4
COC(=O)C1=C(c2ccc(OCc3ccccc3)cc2)C[C@@H]2CC[C@H]1N2C(=O)NCCc1ccc(F)cc1	none (no result: TRPM1 prom inh)
Cc1cc(C)cc(N2C(=O)NC(=O)/C(=C\c3cccn3-c3ccccc3)C2=O)c1	HIF-2a block 42.9, TWEAK-Fn14 inh 65.8, TRPM1 prom inh 66.2, Peg3 prom inh 75.0
C=CCN1C(=O)/C(=C/c2cccs2)C(=O)NC1=S	HIF-2a block 42.7, Peg3 prom inh 51.1
C=CCN1C(=O)NC(=O)/C(=C\c2ccc(-c3ccccc3[N+](=O)[O-])o2)C1=O	none
Cc1cc(-c2cc(C)c(N)c(C)c2)cc(C)c1N	none
CC1=C(C)CN2CC(C#N)=C(N)C2C1 (stereo not given)	none (no result: TRPM1 prom inh, EBV LMP1 NFkB)
CCC(=NCCOc1ccc(Cl)cc1)c1c(O)n(C)c(=O)n(C)c1=O	none
C[N+]1(C)[C@@H]2CC[C@H]1CC(OC(=O)C(c1ccccc1)c1ccccc1)C2 (stereo not given in full)	none
CC1(C)N=C(c2ccccc2)[C@@H]2C(c3ccc([N+](=O)[O-])cc3)N21 (stereo not given in full)	TROY NFkB inh 52.7
